# Laboratory results: PubChem BioAssay
# “And” between values parts separate entries of the source, which are not always exact repeats. Equal entries are not always repeated. For some of these results: Measured potencies and affinities stand elsewhere. The source made the active and inactive calls. Cut-off read from the data, not from the text of the source, unless noted: active = parasite load remaining mostly below about 12% (no sharp cut-off); inactive = mostly above about 10%.
# Key:
# [1] = polyglutamine-triggered caspase-3 activation inhibitors, cell-based (AID 1583); conditions: polyglutamine-induced caspase-3 activation, cell assay; stronger effect = higher value;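 tested at 10 µM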
# [2] = suppressors of polyQ aggregation in yeast, 75Q-TubU reporter (AID 1593); conditions: Yeast 75Q polyglutamine aggregation reporter
# [3] = rescue of polyQ-huntingtin neuronal dysfunction in worms, whole organism, C. elegans mechanosensory neurons, N-terminal huntingtin (AID 1599); conditions: touch response, stronger effect = higher value
# [4] = inhibitors of mitochondrial cytochrome c release, biochemical, purified mitochondria (AID 1603); conditions: stronger effect = lower value;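 note: mouse liver mitochondria challenged with calcium chloride; signal normalized to the plate average as 100%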
# [5] = inhibitors of polyQ protein aggregation (AID 1604); conditions: polyglutamine-induced protein aggregation inhibition assay; stronger effect = higher value; tested at 2.5 µM
# [6] = enhancers of glutamate uptake in motor neurons, MN-1 cell line (AID 1612); conditions: MN-1 motor neuron cells, stronger effect = higher value;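 note: tested at 1 µM final; 0% = mean of DMSO vehicle wells on each plate; positive means more glutamate uptake than control and negative means less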
# [7] = reducers of polyQ inclusions in PC12 cells, cell-based, NGF-treated PC12, GFPQ80 (AID 1614); conditions: PC12 NGF-treated GFP-polyQ80 inclusion reduction;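 note: lower means fewer inclusions and 0 means no inclusions at all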
# [8] = suppressors of polyglutamine aggregation in yeast, 75Q-TubH (AID 1616); conditions: S. cerevisiae 75Q-TubH polyglutamine aggregation suppression; stronger effect = higher value
# [9] = liver-stage malaria parasite growth inhibition, primary screen, cell-based, HepG2, luciferase luminescence, HepG2 viability (AID 624349);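 note: 100% = mean of DMSO negative control wells on the same plate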; conditions: P. berghei liver stage in HepG2, luciferase luminescence, concentration not given here; parasite load remaining: stronger effect = lower value; viability: measured here: HepG2 viability without parasites
# [10] = differential killing of epithelial or mesenchymal cells, primary screen, imaging, PC-3E GFP, TEM4-18 mCherry, co-culture (AID 1345086;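 active = compounds killing one labelled cell type while sparing the other, by normalised counts and ratio limits, not self-fluorescent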;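 for all read-outs here: cells exposed to compound for 72 h before imaging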;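 for red/green cell ratio (normalised): normalised mesenchymal count divided by normalised epithelial count so high means epithelial killing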); conditions: imaging cell counts, at 1 µM; for red/green cell ratio (normalised): actives lie on both sides, counts scaled to control wells, 1 = unselective
# [11] = sensitizers of A549 cells to miR-34 induction, primary screen, imaging, A549 dox-inducible miR-34, nuclei and caspase counts (AID 1347080;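 active = compounds whose cell count with miR-34 switched on is under 0.7 times the count with it off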); conditions: A549 miR-34 inducible, Hoechst nuclei count, 48 h
# [12] = measured here: epithelial PC-3E GFP cell survival
# [13] = measured here: mesenchymal TEM4-18 mCherry cell survival
# [14] = stronger effect = lower value, cell number ratio, induced over uninduced
# [15] = measured here: relative caspase fold change +Dox/-Dox
# [16] = measured here: total cells with miR-34 induction, stronger effect = lower value
# [17] = measured here: total cells without miR-34 induction
Compound,inhibition [1],score [2],rescue above control [3],cytochrome c release ratio [4],inhibition of aggregation [5],glutamate uptake change [6],inclusion score [7],aggregation suppression score [8],parasite load remaining [9],viability [9],red/green cell ratio (normalised) [10],"normalised cell number [10, 12]","normalised cell number [10, 13]","fold change [11, 14]","fold change [11, 15]","cell count [11, 16]","cell count [11, 17]"
C[C@@H]1CC2C3CCC4=CC(=O)C=C[C@]4(C)[C@@]3(F)[C@@H](O)C[C@]2(C)[C@@]1(O)C(=O)COP(=O)(O)O (some centres not stated),-13.7%,2.71,-9.5,0.74,70.1%,6.45%,2.5,1.87,113% (inactive) and 77.9% (inactive),75.1% and 87%,1.5 (inactive),1.11,1.67,0.847 (inactive),1.88,7240,8540
C[C@]12C=CC(=O)C=C1CCC1C2C(=O)C[C@@]2(C)C1CC[C@]2(O)C(=O)CO (some centres not stated),10.6%,1.16,5.79,0.79,-17.6%,-8.9%,2,1.29,71.9% (inactive) and 35.5% (inactive),73% and 91%,1.16 (inactive),0.94,1.1,0.854 (inactive),2.55,10500,12300
CC(=O)OCC(=O)[C@H]1CCC2C3CCC4=CC(=O)CC[C@]4(C)C3CC[C@@]21C (some centres not stated),-3.1%,0.92,-2.35,1.07,63.5%,23%,2.5,0.669,44.3% (inactive),97.7%,1.09 (inactive),1.34,1.47,0.848 (inactive),2.3,9410,11100
O=C(O)CCCCC1SCC2NC(=O)NC21 (configuration not stated),27.9%,1.08,4.79,0.89,0%,-4.28%,2,1.3,40.6% (inactive) and 36.1% (inactive),78% and 88.2%,1.21 (inactive),1.02,1.23,0.892 (inactive),3.76,12200,13700
NC(N)=Nc1nc(CSCC/C(N)=N\S(N)(=O)=O)cs1,-15%,1.36,-0.31,1.43,82%,-4.06%,1,1.04,106% (inactive) and 35.6% (inactive),69.4% and 84.3%,1.13 (inactive),0.95,1.07,0.887 (inactive),1.64,11500,12900
CCN1CCN(C(=O)NC(C(=O)NC2C(=O)N3C(C(=O)O)=C(CSc4nnnn4C)CSC23)c2ccc(O)cc2)C(=O)C1=O (configuration not stated),16.1%,1.1,-10,0.84,50.2%,15.1%,2,1.47,146% (inactive) and 45.3% (inactive),72.7% and 103%,1.23 (inactive),0.99,1.22,0.914 (inactive),3.35,12000,13100
N[C@@H]1[C@@H](O)[C@H](O)[C@@H](CO)O[C@H]1O,-15.7%,0.98,5.73,0.85,66.7%,9.21%,2,1.04,80.5% (inactive) and 72% (inactive),75.2% and 93.7%,1.04 (inactive),1.08,1.12,0.914 (inactive),0.981,11500,12600
CCC[C@@H]1C[C@@H](C(=O)N[C@H]([C@H]2O[C@H](SC)[C@H](O)[C@@H](O)[C@H]2O)[C@H](C)O)N(C)C1,3.68%,1.23,8.96,0.99,67.6%,-19.8%,2,1.16,81.5% (inactive) and 50.6% (inactive),72.6% and 86.3%,1.04 (inactive),1.09,1.13,0.939 (inactive),2.92,11900,12700
CN1C2CC(OC(=O)[C@H](CO)c3ccccc3)C[C@H]1[C@H]1OC21 (some centres not stated),15.1%,1.26,6.9,1.03,58.7%,1.71%,2,1.18,98.3% (inactive) and 40.5% (inactive),76.7% and 88.6%,0.76 (inactive),1.11,0.84,0.977 (inactive),3.37,11400,11600
CC(=O)O[C@H]1C[C@@]2(C)[C@@H](C[C@@H](O)C3[C@]2(C)CC[C@H]2[C@H](C)[C@H](O)CC[C@]32C)/C1=C(/CCC=C(C)C)C(=O)O (some centres not stated),8.99%,1.55,-0.35,1.24,12.1%,11.6%,2,1.1,99.6% (inactive) and 102% (inactive),71.9% and 91.9%,1.29 (inactive),1.06,1.36,0.927 (inactive),1.7,11800,12700
C[C@]12C=CC(=O)C=C1CCC1C3C[C@@H](O)[C@](O)(C(=O)CO)[C@@]3(C)C[C@H](O)[C@@]12F (some centres not stated),-13.4%,1.07,-12.1,1.15,48.1%,-1.32%,2,1.12,233% (inactive) and 58.4% (inactive),72.6% and 84.9%,1.46 (inactive),0.85,1.24,0.829 (inactive),2.83,6430,7760
